# Compound activity: PubChem, National Center for Advancing Translational Sciences (NCATS)
# IL-1B inflam inh – inflammasome signaling inhibition, IL-1 beta readout | actives 4.7% (n = 360,000) | AID 743279 | activity change, % at 57.5 µM | THP-1 LPS/ATP IL-1B secretion, AlphaLISA, 16 h; hits give low values; in the data active means activity change below about -50%; inconclusive means mostly about -30% to -49%; further: on the % scale 0 is the no-effect control and ±100 the full control effect
#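 THP-1 cells pretreated 1 hr with compounds (up to 57.5 uM final), then stimulated with LPS (250 ng/mL final) plus ATP (1.25 mM final); secreted IL-1B measured by AlphaLISA after 16 hr, decreased signal indicating inhibition.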
# DT40 TDP1 no CPT – qHTS for Inhibitors of human tyrosyl-DNA phosphodiesterase 1 (TDP1): qHTS in cells in absence of CPT. DT40 Tdp1-/- hTDP1 cells, no CPT, ATP luminescence, 48 h. Potency, µM (top dose mostly 46.2 µM), for the others: top-dose activity change, negative = growth inhibition, usual class: inhibitors. actives 15% (n = 420,000). AID 686978, 2013; further: potency means the concentration at half of the fitted maximal effect; on the % scale 0 is the no-effect control and ±100 the full control effect; nearly all actives have a fitted effect of over 55% in size
#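 Readout: luminescence from CellTiter-Glo after 30 min in the dark at RT. Cells: DT40 Tdp1-/- with stable hTDP1, 400/well. Exposure: compounds alone, ≥48 hr, 37 °C.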
# HepG2 viability – counter-screen for TGF-b inhibitors: cytotoxicity in HepG2 cells | Potency, µM (top dose mostly 46.1 µM), inactives show at the highest dose activity change, negative = cytotoxicity, actives largely listed as cytotoxic | actives 0.76% (n = 410,000) | HepG2 CAGA-GFP viability, ATP luminescence, 18 h | AID 588856; further: potency means the concentration at half of the fitted maximal effect
#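 HepG2 CAGA-GFP cells (1000/well, DMEM with 1% FBS) received compound, then TGF-beta at 500 pg/mL final, and were incubated 18 hours at 37 degrees C. Viability was read by CellTiter-Glo luminescence. Media-only wells were set as complete cell-killing and DMSO as no toxicity.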
# TDP1 cell CPT – DT40-hTDP1 cell growth loss with CPT; chicken DT40 Tdp1-/-;hTDP1 cells + 20 nM CPT, ATP luminescence, 48 h; Potency, µM (series often up to 46.2 µM), inactives show at the highest dose activity change, negative = growth inhibition, most hits filed as inhibitors; actives 12% (n = 420,000); further: potency means the concentration at half of the fitted maximal effect; on the % scale 0 is the no-effect control and ±100 the full control effect; nearly all actives have a fitted effect of over 55% in size
#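 Chicken DT40 Tdp1-/- cells stably complemented with human TDP1 were seeded at 400 cells/well in medium containing 20 nM camptothecin, exposed to pin-transferred compounds, and grown at 37 °C for at least 48 hr. Viability was read as ATP luminescence.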
# TGFb SMAD3 inh – blocks TGF-b signaling; HepG2 CAGA-GFP TGF-b/SMAD3 reporter, GFP fluorescence, 18 h; TGF-beta stimulated, 500 pg/mL final; Potency, µM (series often up to 46.1 µM), for the others: top-dose activity, negative = inhibition, hits mostly inhibitors; actives 1.2% (n = 410,000); further: potency means the concentration at half of the fitted maximal effect; on the % scale 0 is the no-effect control and ±100 the full control effect; nearly all actives have a fitted effect of over 65% in size
#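 Using HEPG2 CAGA-GFP reporter cells at 1000 cells/well, we pinned test compounds, stimulated with recombinant TGF-beta (500 pg/mL final) and measured total well GFP after 18 h.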
# TDP1 block – blocks human tyrosyl-DNA phosphodiesterase 1; recombinant TDP1, AlphaScreen DNA substrate cleavage; Q9NUW8; actives 0.28% (n = 350,000); Potency, µM (series often up to 130 µM), for the others: top-dose activity change, negative = inhibition, actives largely listed as inhibitors; further: potency means the concentration at half of the fitted maximal effect; on the % scale 0 is the no-effect control and ±100 the full control effect; nearly all actives have a fitted effect of over 40% in size
# Target sequence (Q9NUW8 whole entry, looked up): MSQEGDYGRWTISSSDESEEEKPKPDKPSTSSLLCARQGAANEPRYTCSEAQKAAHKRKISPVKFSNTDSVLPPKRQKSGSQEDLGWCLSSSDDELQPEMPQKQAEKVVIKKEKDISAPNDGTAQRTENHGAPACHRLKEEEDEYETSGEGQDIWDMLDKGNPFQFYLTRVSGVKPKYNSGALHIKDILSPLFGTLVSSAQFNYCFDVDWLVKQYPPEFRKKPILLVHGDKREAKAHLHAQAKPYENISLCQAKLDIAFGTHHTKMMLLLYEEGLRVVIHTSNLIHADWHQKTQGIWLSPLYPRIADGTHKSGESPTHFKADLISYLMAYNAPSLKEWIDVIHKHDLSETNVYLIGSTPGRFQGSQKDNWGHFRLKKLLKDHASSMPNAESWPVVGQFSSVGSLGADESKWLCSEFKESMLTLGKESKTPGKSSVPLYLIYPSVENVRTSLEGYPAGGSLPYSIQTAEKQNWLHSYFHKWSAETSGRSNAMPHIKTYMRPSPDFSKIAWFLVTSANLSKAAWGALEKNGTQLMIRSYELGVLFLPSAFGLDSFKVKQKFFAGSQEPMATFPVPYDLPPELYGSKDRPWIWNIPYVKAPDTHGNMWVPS
#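 E. coli-derived human Tdp1, 1 nM final. Cpd preinc 15 min RT; substrate 15 nM final, 5 min RT; AS bead mix 10 ug/ml final, 10 min RT. Signal loss = tyrosine-FITC cleavage. No-enzyme wells = max signal.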
# Active calls of the source: *; i = inactive; ? = inconclusive; nt = no result shown; [ ] = remark or other dose. Rows were chosen to be rich in hits. Some 18% of all compounds tested hit in one or more screens of this group. Unless noted, the call rests on the fitted dose curve; in most records, active means well fitted curve in the direction sought with a large enough effect; inconclusive means small, poorly fitted or top-dose-only effect, or another doubt; inactive means no such curve, though single readings can be large; an effect the other way counts as inactive or inconclusive.
SMILES,IL-1B inflam inh,DT40 TDP1 no CPT,HepG2 viability,TDP1 cell CPT,TGFb SMAD3 inh,TDP1 block
Cc1ccc(-c2cc(C(=O)Nc3cccnc3)c3ccccc3n2)o1,8,?,-49%,16µM*,-47%,9%
O=[N+]([O-])c1ccccc1C=NNC(=S)NN=Cc1ccccc1[N+](=O)[O-],-7,3.3µM*,0%,6.5µM*,-6%,nt
COc1ccc(CN2CCN(CCC(C)C)C(CCO)C2)cc1Cn1cncn1 (configuration not stated),5,-12%,-22%,-2%,-7%,3%
CCOC(=O)c1ccccc1NC(=O)Cn1ccn2nc(-c3ccc(OCC)cc3)cc2c1=O,nt,-13%,1%,-12%,19%,4%
CC(C)OC(=O)/C(=C/c1ccc2c(c1)c1ccccc1n2C)NC(=O)c1ccccc1,-1,10µM*,-31%,?,13%,-2%
O=C(c1cc2nc(-c3ccco3)cc(C(F)(F)F)n2n1)N1CCN(c2ccc(F)cc2)CC1,-76*,?,-11%,?,?,5%
Cc1nc2ccccc2c2c1CC(C(C)(Cl)Br)O2 (configuration not stated),39,3.7µM*,-25%,6.5µM*,-27%,0%
C#CCOCCOCCOCCNc1nc(N2CCN(C(=O)CCCCCCCCCCNC(=O)Cn3cc(C[C@@H](C)O)nn3)CC2)nc(N2CCN(C(=O)CCCCCCCCCCNC(=O)[C@H](CCCN=C(N)N)n3cc(C[C@@H](C)CC)nn3)CC2)n1,-97*,16µM*,-51%,?,14µM*,9%
COc1ccc(Nc2nc(NCc3ccco3)nc(N/N=C/c3ccccc3F)n2)cc1,?,16µM*,-67%,18µM*,-2%,11%
C[C@@H]1CN([C@@H](C)CO)C(=O)c2cc(Br)cnc2O[C@H]1CN(C)C(=O)c1ccccc1F,-17,6%,9%,4%,3%,nt
COc1ccccc1OCC(=O)Nc1cc(NC(=O)COc2ccccc2OC)cc(C(=O)O)c1,18,-9%,36%,3%,8%,1%
Clc1ccc(-n2ncc3c(NCC4CCCO4)ncnc32)cc1 (configuration not stated),-14,16µM*,0%,16µM*,-12%,0%
COc1ccc(/C=C/c2ccc(=O)n(Cc3ccccc3)n2)cc1,-156*,?,-13%,?,-32%,-1%
Cn1nnnc1SCCCNCc1cccc(OCc2ccccc2F)c1,nt,?,-31%,?,33%,-3%
COc1ccc(NS(=O)(=O)c2ccc3c(c2)Cc2ccccc2-3)cn1,-7,?,-36%,?,?,4%
N#C/C(=C\c1cccc([N+](=O)[O-])c1)C(=O)NCc1cccnc1,13,21µM*,-8%,21µM*,-6%,0%
Cc1sc2nc(C3CC3)nc(SCC(=O)N3CCc4ccccc4C3)c2c1C,-75*,21µM*,-17%,?,?,3%
COc1ccc2ccc3c(c2c1)N=C[C@]1(O3)N(C)c2ccccc2C1(C)C,-26,10µM*,6.3µM*,18µM*,?,7%
COCCNC(=O)C1(C)CCCN(Cc2ccc(Cl)nc2)C1 (configuration not stated),21,5%,1%,-4%,4%,nt
CSc1nc(O)c(N=Nc2ccc(F)cc2F)c(=O)[nH]1,-7,?,-90%,?,3%,nt
COc1ccc(S(=O)(=O)N2c3cc(C)ccc3OCC2C(C)(C)C)cc1 (configuration not stated),24,?,-10%,16µM*,?,-3%
CCCCS/C(N)=N/N=C/c1cc(C)ccc1O,-29,5.2µM*,-45%,4.1µM*,?,2%
CCN(CC)Cc1c(O)c(Cl)cc2c(C)cc(=O)oc12,12,-4%,12%,13%,5%,13µM*
Cc1cc(C)c(CN2CCC3(CCC(CNC(=O)c4ccn(C)n4)O3)CC2)cc1C (configuration not stated),nt,-21%,nt,-19%,nt,nt
O=[N+]([O-])c1ccc(/C=C/c2cc(Cl)nc3ccccc23)cc1,nt,?,-19%,?,-7%,nt
SMILES,IL-1B inflam inh,DT40 TDP1 no CPT,HepG2 viability,TDP1 cell CPT,TGFb SMAD3 inh,TDP1 block
COc1ccc(C(CNC(=O)COc2cc(C)cc(C)c2)N2CCCCC2)cc1 (configuration not stated),nt,?,-50%,23µM*,-20%,0%
O=C(N1CCCCC1)C1(S(=O)(=O)c2ccccc2)CC=CC1,16,8.2µM*,12%,21µM*,16%,nt
CN1CCN(c2nc(-c3ccc(Br)cc3)nnc2-c2ccccc2)CC1,-58*,12µM*,-15%,16µM*,-6%,6%
Cc1cc(OCC(=O)OCC(=O)NC2CCCCCC2)ccc1Cl,13,?,-17%,-15%,6%,0%
COc1ccc(CN2C(=O)CN(C3CCCCCC3)C(=O)C2c2ccc(F)cc2)cc1 (configuration not stated),-14,?,4%,?,-10%,-3%
CC1CCN(C(=O)CCS(=O)(=O)c2cc3c(cc2Cl)NC(=O)CO3)CC1,5,-21%,-6%,-19%,0%,0%
CC(=O)C1CCC2C3CCC4CC(=O)CCC4(C)C3C(O)CC12C (configuration not stated),8,?,2%,?,10%,nt
O=c1[nH]c(/C=C2\C=Nc3ccccc32)c(O)n1Cc1ccccc1F,-97*,?,-16%,?,-15%,8%
Cc1ccccc1C(=O)NC(C)c1nnc2n1CCN(Cc1ccc(F)cc1)CC2 (configuration not stated),nt,-1%,nt,16%[9.04 µM],nt,nt
CC1CC(C)CN(C(=O)c2cc(S(=O)(=O)N3CCCCC3)ccc2Cl)C1 (configuration not stated),48,15µM*,3%,16µM*,-30%,0%
Cc1ccc(OC(=O)c2cccc(S(=O)(=O)N3CCN(C)CC3)c2)c(Br)c1,i,-2%,-18%,-5%,-3%,5%
CC1(C)CC(=O)C(C(c2ccc3c(c2)OCO3)C2C(=O)CC(C)(C)CC2=O)C(=O)C1,30,-12%,10%,-19%,-2%,nt
O=C(/C(=C/c1ccncc1)n1ccnc1)c1ccc(Cl)cc1Cl,-10,13µM*,-58%,16µM*,-22%,6%
